Data from ChEMBL document CHEMBL3988442, “University of Dundee, Small-Polar-MMV Screening Library” (2021).
Hit rate of the full screen: of about 48,000 compounds, about 13,000 (27%) showed an effect of 50% or more. Some of the results follow.

Tested on: Wolbachia pipientis
Assay: Anti-Wolbachia Cell-Based Screen
Type: functional
Set-up: scale not given: in the data most compounds retested in dose-response had high values
Conditions: 5 µM

Row | SMILES | Percent Effect [%]
1 | O=C(Nc1ccc(N2CCCC2)nc1)N1CCc2ccccc2C1 | 28.26
2 | CN1CC(=O)N(C2CCC2)Cc2c(NC3CCNCC3)ncnc21 | 107.9
3 | Cc1scc(C(=O)N2CCC3(CC(=O)NC3=O)C2)c1-c1ccccc1 (stereo not drawn) | -14.34
4 | Cc1occc1C(=O)N1CCc2ncnc(C3CCOC3)c2CC1 (stereo not drawn) | -5.799
5 | CCN(CC)CCn1cc(NC(=O)Nc2ccccc2OC)cn1 | 2.741
6 | CC(=O)N1CCN(Cc2cccs2)CC2(CC(=O)N(C)C2)C1.O=C(O)C(F)(F)F (stereo not drawn) | 101.6
7 | O=C(NCC1(Sc2ccccc2)CC1)c1ccc(=O)[nH]n1 | 98.28
8 | O=C(Nc1nncs1)NC1CCc2ccccc21 (stereo not drawn) | -2.226
9 | CCN(Cc1ccccc1)C1CCN(c2cc(C)nn2C)C1=O (stereo not drawn) | 8.776
10 | CC(Cn1ccnc1)NC(=O)N1CCN(Cc2cccnc2)CC1 (stereo not drawn) | -2.682
11 | CNc1ncc(CN(C)Cc2cc(O)c3cc(C)cc(C)c3n2)cn1 | 2.553
12 | Cc1cncc(C2CCCN(C(=O)c3cnco3)C2)n1 (stereo not drawn) | 133.2
13 | O=C(CC1CCCC1)N[C@H]1CN(Cc2c[nH]cn2)C[C@@H]1C1CC1 | -0.5907
14 | CNC(=O)CCNC(=O)Nc1cccc(Cl)c1SC(F)F | -9.606
15 | CCCS(=O)(=O)N1CCC2(CC(C(=O)NCc3cccnc3)=NO2)C1 (stereo not drawn) | -9.91
16 | O=S(=O)(CC1CCCN1S(=O)(=O)c1cccnc1)c1ccccc1 (stereo not drawn) | 115.5
17 | COc1cccc2c1ccn2CC(=O)N[C@@H](CCSC)C(=O)O | 11.73
18 | COCc1cc(N2CCN(Cc3ccncc3)CC2)n2nccc2n1 | 2.178
19 | COc1ccc(-c2csc(-c3cccc(C(=O)O)c3)n2)cc1OC | -12.11
20 | CCCC(=O)N1CCC(C(=O)NCCN2CCC(C)CC2)CC1 | 2.916
21 | CN(C)Cc1cc(=O)n2c(n1)CN(Cc1ccco1)CCC2 | 2.843
22 | O=c1cc(CN(CCO)C2CC2)nc2ccc(Cl)cn12 | -6.925
23 | CN(C)c1ccccc1CN1CCCCC1CNS(C)(=O)=O (stereo not drawn) | -10.3
